PubChem BioAssay (NCATS)
Results filed as inconclusive are left out. The source made the active and inactive calls. Unless noted, the call rests on the fitted dose curve.

How the values were obtained:
[1] = qHTS for Inhibitors of the Functional Ribonucleoprotein Complex (vRNP) of Lassa (LASV) Arenavirus: LASV Primary Screen - GLuc reporter signal (AID 1347082; calls by dose curve; tested in HEK293 reporter line; further: nearly all actives have a fitted effect of over 60% in size)
[2] = qHTS for Inhibitors of the Functional Ribonucleoprotein Complex (vRNP) of Lassa (LASV) Arenavirus: Viability assay - alamar blue signal for LASV Primary Screen (AID 1347083; calls by dose curve; tested in HEK293 reporter line; further: nearly all actives have a fitted effect of over 80% in size)
[3] = qHTS for Inhibitors of the Functional Ribonucleoprotein Complex (vRNP) of Lymphocytic Choriomeningitis Arenaviruses (LCMV): Viability assay - alamar blue signal for LCMV Primary Screen (AID 1347085; calls by dose curve; tested in HEK293 reporter line; further: nearly all actives have a fitted effect of over 80% in size)
[4] = molecular target: Nucleoprotein (Lymphocytic choriomeningitis virus (strain Armstrong)) (UniProt P09992); experiment: qHTS for Inhibitors of the Functional Ribonucleoprotein Complex (vRNP) of Lymphocytic Choriomeningitis Arenaviruses (LCMV): LCMV Primary Screen - GLuc reporter signal (AID 1347086); further: nearly all actives have a fitted effect of over 70% in size
Sequence of Nucleoprotein (Lymphocytic choriomeningitis virus (strain Armstrong)) (P09992 whole entry, looked up): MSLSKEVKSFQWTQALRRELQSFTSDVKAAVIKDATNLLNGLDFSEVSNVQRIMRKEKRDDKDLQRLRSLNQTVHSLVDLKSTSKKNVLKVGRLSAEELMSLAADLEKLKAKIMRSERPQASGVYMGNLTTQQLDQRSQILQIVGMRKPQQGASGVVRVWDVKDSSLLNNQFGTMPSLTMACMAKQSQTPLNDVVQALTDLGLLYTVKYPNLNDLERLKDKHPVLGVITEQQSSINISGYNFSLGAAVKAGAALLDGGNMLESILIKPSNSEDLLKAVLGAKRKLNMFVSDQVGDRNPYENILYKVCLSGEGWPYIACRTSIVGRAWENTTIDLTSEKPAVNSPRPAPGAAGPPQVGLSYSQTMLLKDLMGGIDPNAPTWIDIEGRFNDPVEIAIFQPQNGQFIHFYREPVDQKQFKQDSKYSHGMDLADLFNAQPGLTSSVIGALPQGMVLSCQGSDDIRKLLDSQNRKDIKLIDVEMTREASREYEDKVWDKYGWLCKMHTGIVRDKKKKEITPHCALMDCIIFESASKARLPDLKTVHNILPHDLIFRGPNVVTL
Further: series mostly up to about 57 µM.
On the % scale 0 is the no-effect control and ±100 the full control effect.

CCOc1ccc(NC(=O)CC(C)O)cc1 (configuration not stated)
inactive: Potency [1] | Potency [2] | Potency [3] | Potency [4]

CCCC(=O)Nc1ccc(O)c(C(C)=O)c1
inactive: Potency [1] | Potency [2] | Potency [3] | Potency [4]

CC(=O)O[C@]1(C(C)=O)CC[C@H]2[C@@H]3C[C@H](C)C4=CC(=O)CC[C@]4(C)[C@H]3CC[C@@]21C
inactive: Potency [1] | Potency [2] | Potency [3] | Potency [4]

CCOC(=O)Oc1ccc(CCNC(=O)[C@H](CCSC)NC(C)=O)cc1OC(=O)OCC
inactive: Potency [1] | Potency [2] | Potency [3] | Potency [4]

CC(=O)Nc1ccc(OC(=O)c2ccccc2OC(C)=O)cc1
inactive: Potency [1] | Potency [2] | Potency [3] | Potency [4]

CC(=O)OCC(=O)[C@@]1(O)[C@H](OC(C)=O)C[C@H]2[C@@H]3CCC4=CC(=O)C=C[C@]4(C)[C@@]3(F)[C@@H](O)C[C@@]21C
inactive: Potency [1] | Potency [2] | Potency [3] | Potency [4]

Cc1onc(-c2ccccc2)c1C(=O)Cl
inactive: Potency [1] | Potency [2] | Potency [3] | Potency [4]

CC(C)(Oc1ccc(Cl)cc1)C(=O)OCCCOC(=O)C(C)(C)Oc1ccc(Cl)cc1
inactive: Potency [1] | Potency [2] | Potency [3] | Potency [4]

O=C1c2ccccc2C(=O)c2c1ccc(O)c2O
inactive: Potency [1] | Potency [2] | Potency [3] | Potency [4]

COC(=O)/C=C\C(=O)OC
inactive: Potency [1] | Potency [2] | Potency [3] | Potency [4]

O=C(Oc1ccccc1C(=O)O)c1ccccc1O
inactive: Potency [1] | Potency [2] | Potency [3] | Potency [4]

CC1(C)S[C@@H]2[C@H](NC(=O)C(c3ccccc3)S(=O)(=O)O)C(=O)N2[C@H]1C(=O)O (some centres not stated)
inactive: Potency [1] | Potency [2] | Potency [3] | Potency [4]

NC(=O)n1c(O)c(C(=O)c2cccs2)c2cc(Cl)ccc21
inactive: Potency [1] | Potency [2] | Potency [3] | Potency [4]

O=C(c1ccco1)N1CCNCC1
inactive: Potency [1] | Potency [2] | Potency [3] | Potency [4]

CC(C)(Oc1ccc(Cl)cc1)C(=O)O
inactive: Potency [1] | Potency [2] | Potency [3] | Potency [4]

COc1cc(C(=O)OC(COCCC(C)C)CN2CCOCC2)cc(OC)c1OC (configuration not stated)
inactive: Potency [1] | Potency [2] | Potency [3] | Potency [4]

COc1ccc2cc1Oc1cc3c(cc1OC)CC[N+](C)(C)[C@H]3Cc1ccc(cc1)Oc1c(OC)c(OC)cc3c1[C@@H](C2)[N+](C)(C)CC3
inactive: Potency [1] | Potency [2] | Potency [3] | Potency [4]

Nc1ccc(S(=O)(=O)NCc2ccccc2)cc1
inactive: Potency [1] | Potency [2] | Potency [3] | Potency [4]

CC(COc1ccccc1)NN (configuration not stated)
inactive: Potency [1] | Potency [2] | Potency [3] | Potency [4]

CC1(C)Oc2ccc(C#N)cc2[C@@H](N2CCCC2=O)[C@@H]1O
inactive: Potency [1] | Potency [2] | Potency [3] | Potency [4]

CN1CCN(CC(=O)N2c3ccccc3C(=O)Nc3cccnc32)CC1
inactive: Potency [1] | Potency [2] | Potency [3] | Potency [4]

CCCCCCCCCCCCCCCCCCO
inactive: Potency [1] | Potency [2] | Potency [3] | Potency [4]

CN1CCN2c3ncccc3Cc3ccccc3C2C1 (configuration not stated)
inactive: Potency [1] | Potency [2] | Potency [3] | Potency [4]

NS(=O)(=O)c1ccc(NC(=O)CCC(=O)O)cc1
inactive: Potency [1] | Potency [2] | Potency [3] | Potency [4]

CC(=O)[C@H]1CC[C@H]2[C@@H]3C=CC4=CC(=O)CC[C@@]4(C)[C@@H]3CC[C@]12C
inactive: Potency [1] | Potency [2] | Potency [3] | Potency [4]

FC1(F)C(F)(F)C(F)(F)C2(F)C(F)(F)C(F)(F)C(F)(F)C(F)(F)C2(F)C1(F)F (configuration not stated)
inactive: Potency [1] | Potency [2] | Potency [3] | Potency [4]

CCCc1c2oc(C(=O)O)cc(=O)c2cc2c(=O)cc(C(=O)O)n(CC)c12
inactive: Potency [1] | Potency [2] | Potency [3] | Potency [4]

O=S(=O)(O)c1ccc(O)cc1
inactive: Potency [1] | Potency [2] | Potency [3] | Potency [4]

CCCOc1ccc2c(c1)CC[C@@H]1[C@@H]2CC[C@]2(C)C(OC)CC[C@@H]12 (some centres not stated)
inactive: Potency [1] | Potency [2] | Potency [3] | Potency [4]

Cc1nnc(SCC2=C(C(=O)O)N3C(=O)[C@@H](NC(=O)Cn4cnnn4)[C@H]3SC2)s1
inactive: Potency [1] | Potency [2] | Potency [3] | Potency [4]

COc1ccc2cccc(CCNC(C)=O)c2c1
inactive: Potency [1] | Potency [2] | Potency [3] | Potency [4]

O=c1cc[nH]c(=O)[nH]1
inactive: Potency [1] | Potency [2] | Potency [3] | Potency [4]

O=C1CCCc2c(O)cccc21
inactive: Potency [1] | Potency [2] | Potency [3] | Potency [4]

OC[C@H]1O[C@H](O[C@]2(CCl)O[C@H](CCl)[C@@H](O)[C@@H]2O)[C@H](O)[C@@H](O)[C@H]1Cl
inactive: Potency [1] | Potency [2] | Potency [3] | Potency [4]

CNC[C@H](O)c1cccc(O)c1
inactive: Potency [1] | Potency [2] | Potency [3] | Potency [4]

CCN1CCC[C@H]1CNC(=O)c1c(OC)ccc(Br)c1OC
inactive: Potency [1] | Potency [2] | Potency [3] | Potency [4]

Clc1ccc2c(c1)Nc1ccccc1S2
inactive: Potency [1] | Potency [2] | Potency [3] | Potency [4]

COc1ccccc1OCC(O)CO (configuration not stated)
inactive: Potency [1] | Potency [2] | Potency [3] | Potency [4]

O=C(c1ccccc1)C(O)c1ccccc1 (configuration not stated)
inactive: Potency [1] | Potency [2] | Potency [3] | Potency [4]

CCCc1nn(C)c2c(=O)[nH]c(-c3cc(S(=O)(=O)N4CCN(C)CC4)ccc3OCC)nc12
inactive: Potency [1] | Potency [2] | Potency [3] | Potency [4]

CCCCCCn1c(=O)c2c(ncn2C)n(C)c1=O
inactive: Potency [1] | Potency [2] | Potency [3] | Potency [4]

C#CCN[C@@H]1CCc2ccccc21
inactive: Potency [1] | Potency [2] | Potency [3] | Potency [4]

CC(O)(P(=O)(O)O)P(=O)(O)O
inactive: Potency [1] | Potency [2] | Potency [3] | Potency [4]

Cc1cc(=O)n(-c2ccccc2)n1C
inactive: Potency [1] | Potency [2] | Potency [3] | Potency [4]

O=C(O)CCCCC1CCSS1 (configuration not stated)
inactive: Potency [1] | Potency [2] | Potency [3] | Potency [4]

O=C1CC2(CCCC2)CC(=O)N1
inactive: Potency [1] | Potency [2] | Potency [3] | Potency [4]

COC(=O)C1=C(C)NC(C)=C(C(=O)OCC(C)=O)C1c1ccccc1[N+](=O)[O-] (configuration not stated)
inactive: Potency [1] | Potency [2] | Potency [3] | Potency [4]

COc1cc(O)cc(O)c1
inactive: Potency [1] | Potency [2] | Potency [3] | Potency [4]

CCCCCCCCCCOc1cc2c(=O)c(C(=O)OCC)c[nH]c2cc1OCC
inactive: activity change, negative = inhibition [1] -8.32% [at 5.82 µM] | activity change, negative = reduced viability [2] 1.68% [at 5.82 µM] | activity change, negative = lower viability [3] 5.24% [at 5.82 µM] | activity change, negative = inhibition [4] 13.4% [at 5.82 µM]

CC(C)OP(=O)(CP(=O)(OC(C)C)OC(C)C)OC(C)C
inactive: Potency [1] | Potency [2] | Potency [3] | Potency [4]

CC(C)OC(=O)OCOP(=O)(CO[C@H](C)Cn1cnc2c(N)ncnc21)OCOC(=O)OC(C)C
inactive: Potency [1] | Potency [2] | Potency [3] | Potency [4]

O=C(O)CNC(=O)c1ccccc1
inactive: Potency [1] | Potency [2] | Potency [3] | Potency [4]

CC(CN(C)C)C(C)(O)Cc1ccc(Cl)cc1 (configuration not stated)
inactive: Potency [1] | Potency [2] | Potency [3] | Potency [4]

O=[N+]([O-])c1ccc(/C=N\O)o1
inactive: Potency [1] | Potency [2] | Potency [3] | Potency [4]

Clc1cccc(C(c2ccc3nc[nH]c3c2)n2ccnc2)c1 (configuration not stated)
inactive: Potency [1] | Potency [2] | Potency [3] | Potency [4]

CNC[C@H](O)[C@@H](O)[C@H](O)[C@H](O)CO
inactive: Potency [1] | Potency [2] | Potency [3] | Potency [4]

Nc1ccc(S(=O)(=O)Nc2ccnn2-c2ccccc2)cc1
inactive: Potency [1] | Potency [2] | Potency [3] | Potency [4]

C[C@]12C=CC(=O)C=C1[C@@H](F)C[C@@H]1[C@@H]2[C@@H](O)C[C@@]2(C)[C@H]1CC[C@]2(O)C(=O)CO
inactive: Potency [1] | Potency [2] | Potency [3] | Potency [4]

O=C(O)C(S)C(S)C(=O)O (configuration not stated)
inactive: Potency [1] | Potency [2] | Potency [3] | Potency [4]

c1ccc2c(c1)CCCC2C1=NCCN1 (configuration not stated)
inactive: Potency [1] | Potency [2] | Potency [3] | Potency [4]

COc1ccc(C2C(=O)c3ccccc3C2=O)cc1
inactive: Potency [1] | Potency [2] | Potency [3] | Potency [4]

Cc1ccsc1/C=C/C1=NCCCN1C
inactive: Potency [1] | Potency [2] | Potency [3] | Potency [4]

Cc1cccc(C)c1NC(=O)CC12CCCN1CCC2
inactive: Potency [1] | Potency [2] | Potency [3] | Potency [4]

Cn1c(=O)c2c(ncn2CC(=O)O)n(C)c1=O
inactive: Potency [1] | Potency [2] | Potency [3] | Potency [4]

Cc1c(C)c2c(c(C)c1O)CCC(C)(COc1ccc(CC3SC(=O)NC3=O)cc1)O2 (configuration not stated)
inactive: Potency [1] | Potency [2] | Potency [3] | Potency [4]

CC(C)(C)c1ccc(O)cc1
inactive: Potency [1] | Potency [2] | Potency [3] | Potency [4]

COc1ccc(NS(=O)(=O)c2ccc(N)cc2)nn1
inactive: Potency [1] | Potency [2] | Potency [3] | Potency [4]

CCN(CC)CC(=O)Oc1ccc(NC(C)=O)cc1
inactive: Potency [1] | Potency [2] | Potency [3] | Potency [4]

C=CCN1CCc2nc(N)sc2CC1
inactive: Potency [1] | Potency [2] | Potency [3] | Potency [4]

CCCNC(C)C(=O)Nc1ccccc1C (configuration not stated)
inactive: Potency [1] | Potency [2] | Potency [3] | Potency [4]

Clc1cccc(Cl)c1NC1=NCCN1
inactive: Potency [1] | Potency [2] | Potency [3] | Potency [4]

O=C(NCCO[N+](=O)[O-])c1cccnc1
inactive: Potency [1] | Potency [2] | Potency [3] | Potency [4]

NC(N)=NS(=O)(=O)c1ccc(N)cc1
inactive: Potency [1] | Potency [2] | Potency [3] | Potency [4]

CCCCCCCCCCCCCCCCOP(=O)([O-])OCC[N+](C)(C)C
inactive: Potency [1] | Potency [2] | Potency [3] | Potency [4]

CN1N=C(C(N)=O)CCC1=O
inactive: Potency [1] | Potency [2] | Potency [3] | Potency [4]

C[C@H](NC(CCc1ccccc1)C(=O)O)C(=O)N1CCC[C@H]1C(=O)O (some centres not stated)
inactive: Potency [1] | Potency [2] | Potency [3] | Potency [4]

CCC[C@@H]1C[C@@H](C(=O)N[C@@H]([C@H]2O[C@H](SC)[C@H](O)[C@@H](O)[C@H]2O)[C@@H](C)O)N(C)C1
inactive: Potency [1] | Potency [2] | Potency [3] | Potency [4]

CCOc1cc(OCC)c(C(=O)CCC(=O)O)cc1OCC
inactive: Potency [1] | Potency [2] | Potency [3] | Potency [4]
